# Luciferase inh: Firefly luciferase inhibition profiling of diverse chemical library using quantitative high-throughput screening; Luciferin 4-monooxygenase (Photinus pyralis), P08659; purified P. pyralis luciferase, luminescence, biochemical; Potency, µM (titrated, usually from 115 µM), actives largely listed as inhibitors; hit rate 2.5% among 76,000; AID 1347043, 2019; also: nearly all actives have a fitted effect of over 65% in size
#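 Purified P. pyralis luciferase (10nM final) in 50mM Tris acetate pH 7.5, 10mM Mg acetate, 0.01% Tween-20, 0.05% BSA with 10uM D-luciferin and 10uM ATP. Compounds titrated qHTS. Luminescence imaged on CCD.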
# NIH3T3 tox: Cytotoxic Profiling in NIH 3T3 Cell Line of Diverse Libraries Using Quantitative High-Throughput Screening | NIH 3T3 viability, CellTiter-Glo ATP luminescence, 48-72 h | AID 1345082, 2018 | Potency, µM (titrated, usually from 96.7 µM), inactives show top-dose activity change, negative = cytotoxicity, usual class: inhibitors | hit rate 4.3% among 94,000; also: nearly all actives have a fitted effect of over 55% in size
#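 Viability of NIH 3T3 cells after 48 or 72 hr compound treatment at 37 °C was assessed by CellTiter-Glo, with luminescence imaged following a 10 min room-temperature step.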
# HEK cytotox: Cytotoxic Profiling in HEK 293 Cell Line of Diverse Libraries Using Quantitative High-Throughput Screening; hit rate 6.6% among 94,000; Potency, µM (doses to about 115 µM), for inactives: at the top dose activity change, negative = cytotoxicity, usual class: inhibitors; AID 1345083, 2018; HEK 293 viability, ATP luminescence (CellTiter-Glo), 48-72 h; also: nearly all actives have a fitted effect of over 60% in size
#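 HEK 293 seeded at 250 cells/well receive compound via pintool. After 48 or 72 hr at 37 degree Celsius, 5% CO2 and 95% humidity, CellTiter-Glo is dispensed and luminescence read following 10 min at room temperature.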
# hNpr1 antagonist: Natriuretic polypeptide receptor (hNpr1) antagonism - Primary qHTS; Atrial natriuretic peptide receptor 1 (Homo sapiens), P16066; Potency, µM (series often up to 46.3 µM), for the others: at the highest dose activity change, negative = inhibition, most hits filed as inhibitors; HEK293 hNpr1 GloSensor cGMP, ANP-stimulated luminescence; hit rate 1.6% among 76,000; calls by dose curve; also: nearly all actives have a fitted effect of over 60% in size
#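 Compound pre-incubated 30 min at room temperature on GloSensor-loaded HEK293 cells stably carrying hNpr1 and the pGS-40F cGMP biosensor. Stimulation uses hNppA at 0.1 nM final; luminescence is taken at baseline and 20 min post-agonist.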
# GPT2 inhibitor: Primary qHTS assay for inhibitors of Glutamate pyruvate transaminase 2 (GPT2); Alanine aminotransferase 2 (Homo sapiens), Q8TD30; Recombinant GPT2, coupled pyruvate oxidase/HRP Amplex Red fluorescence; Potency, µM (top dose mostly 57.7 µM), inactives show at the top dose activity change, negative = inhibition, hits mostly inhibitors; hit rate 0.25% among 100,000; AID 1671188, 2021; also: nearly all actives have a fitted effect of over 60% in size
# Target sequence (Q8TD30 whole entry, looked up): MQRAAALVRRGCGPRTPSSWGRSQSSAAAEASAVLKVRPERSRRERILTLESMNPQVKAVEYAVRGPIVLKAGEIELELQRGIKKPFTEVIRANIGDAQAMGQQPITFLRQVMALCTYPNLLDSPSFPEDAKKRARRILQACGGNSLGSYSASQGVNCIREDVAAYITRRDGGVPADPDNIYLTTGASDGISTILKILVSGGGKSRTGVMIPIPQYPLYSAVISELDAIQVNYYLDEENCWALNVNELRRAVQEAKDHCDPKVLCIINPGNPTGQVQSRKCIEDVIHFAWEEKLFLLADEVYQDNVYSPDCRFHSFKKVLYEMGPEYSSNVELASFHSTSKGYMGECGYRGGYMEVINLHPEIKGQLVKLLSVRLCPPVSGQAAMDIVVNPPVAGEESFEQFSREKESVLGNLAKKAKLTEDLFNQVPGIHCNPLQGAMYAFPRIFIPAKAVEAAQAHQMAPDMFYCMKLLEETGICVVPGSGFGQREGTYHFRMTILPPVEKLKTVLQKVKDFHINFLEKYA
#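 Inhibition is scored from Amplex Red fluorescence generated when pyruvate oxidase and HRP act on pyruvate released by GPT2. Reactions contain 10ng/uL enzyme, 250uM a-KG and 2mM L-alanine and run 30 min at room temperature.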
# * hit, by the source's call; i = inactive; ? = inconclusive; nt = no result shown; ! = a repeat was not active; [ ] = another dose, or the depositor's remark. Shown are actives, neighbours in structure and some others; about 10% of the full set was active somewhere. Unless noted, calls follow the shape of the dose curve; as a rule, active = well fitted curve in the direction sought with a large enough effect; inconclusive = small, poorly fitted or top-dose-only effect, or another doubt; inactive = no such curve, though single readings can be large; an effect the other way counts as inactive or inconclusive. % is scaled to controls: 0 for no effect and ±100 for the full control effect; potency is read from the fitted curve at half-maximal effect.
SMILES,Luciferase inh,NIH3T3 tox,HEK cytotox,hNpr1 antagonist,GPT2 inhibitor
CCC1c2nccn2CCCN1C(=O)c1c(C)noc1C (stereo not drawn),i,i,i,-11.8%,i
O=C([C@@H]1C[C@H](F)CN1C(=O)c1ccsc1)N1CCOCC1,i,i,-1.4%,3.3%,-0.9%
Cc1ccc(C2Cn3nnc(C(=O)N4CCC(C(=O)NC5CCCCCCC5)CC4)c3CO2)cc1 (stereo not drawn),?,-14.5%,?,-2.0%,-11.6%
CCc1ccc(CNC(=O)C2CCN(C(=O)c3ncn4c3COC(c3ccc(F)cc3)C4)CC2)cc1 (stereo not drawn),?,-11.4%,-16.3%,0.0%,i
O=C1NC(=NC2CCCC2)C2(CCCN(Cc3ccsc3)C2)N1c1cccnc1 (stereo not drawn),nt,28.2µM*,2.6%,nt,i
O=C1c2c(nc(COc3cc(F)cc(F)c3)n2Cc2ccccc2)NCCN1Cc1ccccc1F,i,25.1µM*,?,-19.2%,-5.2%
CC(=O)C=C=C1C(C)(C)CC(O)CC1(C)O[C@@H]1O[C@H](CO[C@H]2OC[C@](O)(CO)[C@H]2O)[C@@H](O)[C@H](O)[C@H]1O (stereo partly drawn),nt,nt,nt,nt,i
O=C(c1ccc2nnc(-c3cc(F)ccc3F)n2c1)N1CCN(c2ncccn2)CC1,nt,-28.8%,-11.0%,nt,i
COc1cccc(-c2ccc(CN3CCCC(NC(=O)Cc4ccccn4)C3)cc2)c1 (stereo not drawn),nt,?,39.8µM*,nt,i
Cc1nn(-c2ccc(C(F)(F)F)cc2)c(C)c1[C@@H]1C=C[C@@H](NCc2ccc(N(C)C)cc2)C1,i,11.2µM*,20µM*,-16.4%,i
O=C(NCC1CC1)c1ccc2nc(-c3ccccn3)oc2c1,nt,?,112µM*,nt,i
COc1cc(OC)cc(C(=O)N2CCC(Cc3nc(-c4cccc(OC)c4)no3)CC2)c1,i,?,44.7µM*,?,i
Cc1noc(C)c1[S+](=O)([O-])NC1CCN(c2nc3ncccc3o2)C1 (stereo not drawn),nt,-15.6%,-0.8%,nt,i
O=C(Nc1ccccc1)c1nnn2c1CN(Cc1ccccc1)C(=O)CC2,i,100µM*,i,0.4%[70.6 µM],i
COCCNC[C@@H]1C=C(C)[C@H](Cc2nnc(-c3ccc(N(C)C)cc3)o2)C[C@H]1C(C)C,i,39.8µM*,25.1µM*,-1.2%[70.6 µM],-6.2%[88.5 µM]
Cc1nonc1CN(C)C(=O)c1coc(COc2ccc(F)cc2Cl)n1,i,?,?,5.0%,i
CC1CCC2(CC1)OCC(C(=O)NCc1ccccc1)N2C(=O)c1cccc(Cl)c1 (stereo not drawn),i,?,?,-8.6%,i
Cc1ncsc1CN1CCC2(CC1)CN(Cc1ccccc1)CC2CO (stereo not drawn),i,?,?,-11.2%,i
Cc1c(Cl)c(C(=O)N2CCCC(C)(Cc3ccc4c(c3)OCO4)C2)nn1C (stereo not drawn),31.6µM*,?,?,-23.1%,-7.2%
O=C(COc1ccc(F)cc1)NCC(=O)N1CCCCCCNC(=O)CC1c1ccccc1 (stereo not drawn),i,1.0%,-4.7%,-0.4%,i
Cc1ccccc1C(=O)N1CCC(N2C(=O)c3c(c(C)nn3-c3ccccc3)C2C(C)C)CC1 (stereo not drawn),nt,?,39.8µM*,nt,nt
Cc1ccc(-c2nnc([C@H]3CCN(C(=O)C4CC4)C3)o2)cc1,i,-11.0%[174 µM],4.2%[172 µM],5.7%[70.6 µM],-8.2%[88.5 µM]
CN(Cc1ccc(F)cc1)C1CCCc2ccccc21 (stereo not drawn),i,2.0%[138 µM],-10.3%[172 µM],1.1%[70.6 µM],i
CCOc1ccccc1NC(=O)N1C[C@@H](F)C[C@H]1C(=O)N1CCc2ccccc2C1,i,0.0%,-3.0%,-15.5%,i
O=C(c1cn(C/C=C/c2ccccc2)nn1)N1CCN(c2cccc(Cl)c2)CC1,i,?,-8.2%,?,-2.2%
SMILES,Luciferase inh,NIH3T3 tox,HEK cytotox,hNpr1 antagonist,GPT2 inhibitor
CCc1cccc(NC(=O)C2Cn3cccc3C(=O)N2)c1 (stereo not drawn),i,-17.3%,?,-15.2%,i
Cc1nn2c(c1-c1ccccc1[S+](C)(=O)[O-])N(C(=O)c1ccccc1)CCC2,i,?,-17.4%[172 µM],-0.2%[70.6 µM],2.0%[88.5 µM]
Cc1cc2cc(-c3c(C)noc3C)nc(-c3cccc([S+](C)(=O)[O-])c3)c2o1,i,11.2µM*,?,-21.4%[70.6 µM],-11.7%[88.5 µM]
COc1cc(NC(=O)Cn2c(-c3ccc(Cl)cc3)nc(C)cc2=O)cc(OC)c1OC,i,?,?,3.0%,i
O=C(Nc1cccc(Br)c1)c1cnc(-c2ccccc2)nc1-c1ccncc1,i,?,39.8µM*,?,-14.2%
Cc1nn(-c2ccc(C(C)C)cc2)c(C)c1[C@@H]1C=C[C@@H](NCc2ccccc2)C1,63.1µM*,11.2µM*,25.1µM*,-12.6%[70.6 µM],4.8%[88.5 µM]
O=C(NCc1cccs1)[C@@H]1C[C@@H](O)[C@H](O)[C@@H]2NC(=S)N(c3ccc(OC(F)(F)F)cc3)[C@@H]21,44.7µM*,?,?,-5.3%,3.6%
O=C1CC(c2ccccc2)N(C(=O)CNC(=O)c2cc(CN3CCOCC3)on2)CCCCCN1 (stereo not drawn),i,-5.3%,0.8%,1.6%,i
O=C(c1ccccc1F)N1CCCC(c2nnnn2-c2ccccc2)C1 (stereo not drawn),nt,-11.3%,3.4%,nt,i
Cc1nc(N2CCN(C(=O)COc3ccccc3)CC2)cc(C(F)(F)F)n1,i,-27.8%,?,-20.8%,i
O=C(c1ccc(OCCN2CCCCC2)cc1)c1c(-c2ccc(O)cc2)sc2cc(O)ccc12,nt,nt,nt,nt,8.91µM*!
COc1ccccc1CN1CCNc2cc(Nc3ccccc3)ncc2C1,?,35.5µM*,35.5µM*,-19.8%[70.6 µM],i
Cc1nn(-c2ccccc2)c(C)c1[C@@H]1C=C[C@@H](NCc2ccc(F)cc2)C1,?,?,63.1µM*,-22.7%[70.6 µM],-4.9%[88.5 µM]
O=[S+]([O-])(c1ccc(Br)cc1)c1nnn2c1nc(N1CCC(F)CC1)c1ccccc12,nt,i,3.0%,nt,-11.6%
CC(C)(C)CC(=O)Nc1cnc(-c2ccc(Cl)cc2)nc1,0.282µM*,39.8µM*,44.7µM*,3.55µM*,-4.6%
CN1CCC2(C1)CN(Cc1ccccc1)c1ccc(C(=O)Nc3ccn(C)n3)cc12 (stereo not drawn),i,?,?,2.7%[70.6 µM],1.1%[88.5 µM]
O=C(O)COc1ccc(-c2nccc3c2C(=O)N(Cc2c[nH]c4ccccc24)CC(CNC(=O)c2cccc(Cl)c2)O3)cc1 (stereo not drawn),i,31.6µM*,-10.0%,2.3%,-16.6%
COC(=O)[C@@H]1Cc2c([nH]c3ccccc23)[C@H]2C[C@@H](NCCN3CCOCC3)C[C@@H](c3ccc(OC(F)(F)F)cc3)N21,i,22.4µM*,25.1µM*,4.6%,i

# Screens: PubChem, National Center for Advancing Translational Sciences (NCATS)
